Experimental data: PubChem BioAssay (Tox21)
Calls of active or inactive are those of the source. Where a call stands in place of a potency, no number is given. Calls come from the whole dose curve; as a rule, active = well fitted cell-killing curve with a large enough effect in the repeat runs; inconclusive = weak or mixed curves, or effect the other way; inactive = flat fitted curve, though single readings scatter.

assay: qHTS assay to identify small molecule HDAC inhibitors - cell viability counter screen (AID 1259365); conditions: HCT-116 viability, CellTiter-Glo ATP luminescence, 2 h; series mostly up to 92.4 µM; note: nearly all actives have a fitted effect of over 50% in size
Text: U.S. Tox21 Program National Center for Advancing Translational Sciences [NCATS] NIH Chemical Genomics Center [NCGC] U.S. Environmental Protection Agency [EPA] National Institutes of Environmental Health Sciences [NIEHS] National Toxicology Program [NTP] U.S. Food and Drug Administration [FDA] Tox21 Assay Overview: Histone deacetylases (HDACs) are a group of epigenetic enzymes that regulate gene expression by histone deacetylation. HDACs are capable of introducing epigenetic modifications and such aberrations contribute to the onset and progression of several human diseases, thus making HDACs a popular therapeutic target. For identifying endogenous class I/II HDAC inhibitors a homogenous, luminogenic HDAC I/II cell based assay was used to measure the relative activity of class I and II HDACs from cells. Wild type HCT-116 cells were used to screen Tox21 compound libraries for identifying class I/II HDAC inhibitors.
Tox21 Assay Protocol Summary: HCT-116 cells were dispensed at 1,500 per well in 5uL of culture medium into white solid bottom 1536-well plates (Greiner Bio-One, Monroe, NC) using a Multidrop Combi (Thermo Scientific, Waltham, MA) dispenser. The assay plates were incubated at 37 C and 5% CO2 for an overnight, and then 23nL of compounds dissolved in DMSO and positive control were transferred using a Pintool station (Wako, San Diego, CA). The assay plates were incubated at 37C and 5% CO2 for 2hr. After compound treatment, 4uL of CellTiter-Glo reagent (Promega Corporation, Madison, WI) was added to each well of the assay plates using Flying Reagent Dispenser (FRD, Aurora Discovery, San Diego, CA) and incubated the assay plates at room temperature for 30min. The luminescence signal was quantified using a ViewLux plate reader (Perkin Elmer, Shelton, CT).
Potency is the fitted concentration of half-maximal effect.

SMILES	Potency	activity change, negative = cytotoxicity
Clc1ccc(C(Cn2ccnc2)OCc2ccc(Sc3ccccc3)cc2)c(Cl)c1 (stereo not given)	inactive	
CSc1ccc2c(c1)C(N1CCN(C)CC1)Cc1ccccc1S2 (stereo not given)	inactive	
CC(=O)OCC(C)OC(C)=O (stereo not given)	inactive	
CNC(=O)c1ccccc1	inactive	
O=C(Nc1cccc(Cl)c1)OCC#CCCl	inactive	
CCC(C)(C)C1CCCCC1OC(C)=O (stereo not given)	inactive	
O=[N+]([O-])c1cc(Cl)c(Cl)c(Cl)c1Cl	inactive	
CC(C)(C)CC(C)(C)c1ccc(OCCOCC[N+](C)(C)Cc2ccccc2)cc1	inactive	
NNc1nc(-c2ccc(N)cc2)cs1	inactive	
Cc1[nH]nc2c1N=C(c1ccccc1Cl)c1cc([N+](=O)[O-])ccc1N2	inactive	
Cc1cc(N)c(S(=O)(=O)O)cc1Cl	inactive	
CCCCC(CC)COC(=O)c1ccccc1C(=O)O (stereo not given)	inactive	
C/C(=C(/OCCOc1ccc(Cl)cc1)c1ccc(Cl)cc1Cl)n1ccnc1	inactive	
Cc1ccc2oc(CN(Cc3ccccc3)C(=O)Nc3c(F)cc(F)cc3F)c(-c3ccc(Cl)cc3)c2c1	inactive	
C[n+]1ccn(Cc2ccccc2)c1	inactive	
NC(=O)NS(=O)(=O)c1ccc(N)cc1	inactive	
CSc1ccc(/C=C2/C(C)=C(CC(=O)O)c3cc(F)ccc32)cc1	inactive	
O=C1c2ccccc2Cc2ccccc21	inactive	
CN(C)c1ccc(SC#N)cc1	inactive	
CCCCCCCC/C=C\CCCCCCCCOCCO	inactive	

SMILES	Potency	activity change, negative = cytotoxicity
O=c1cc(-c2ccc(O)cc2)oc2cc(O)cc(O)c12	inactive	
Cn1cc(C(=O)[C@@H]2CCc3nc[nH]c3C2)c2ccccc21	inactive	
N=C1C=CC(=C(c2ccc(N)cc2)c2ccc(N)cc2)C=C1	24.3 µM (active)	
CCCCCCCCCOC(=O)c1ccc(O)cc1	inactive	
CCC(CN)=C(c1ccccc1)c1ccccc1	inactive	
O=c1cccccc1O	inactive	
CCC(Cl)C(Cl)C(Cl)CC(Cl)C(Cl)C(C)Cl (stereo not given)	inactive	
COc1cc(-c2ccc(N=C=O)c(OC)c2)ccc1N=C=O	inactive	
CCC1OCC(COc2ccc(Oc3ccccc3)cc2)O1 (stereo not given)	inactive	
O=C(Nc1cccc([N+](=O)[O-])c1)c1cc2ccccc2cc1O	inactive	
Clc1ccc2cc3ccccc3cc2c1	inactive	
[O-][n+]1ccccc1SSc1cccc[n+]1[O-]		12.3% [at 19 µM] (inactive)
COC(=O)C1=C(C)NC(C)=C(C(=O)OCC(C)C)C1c1ccccc1[N+](=O)[O-] (stereo not given)	inactive	
O=[N+]([O-])c1ccccc1Nc1ccccc1	inactive	
N#CC1(c2ccc(F)cc2)CCC(=O)CC1	inactive	
Cc1onc(-c2c(Cl)cccc2Cl)c1C(=O)N[C@@H]1C(=O)N2[C@@H]1SC(C)(C)[C@@H]2C(=O)O	inactive	
Cc1ccc(O)c(C(C)(C)C)c1	inactive	
CCC(C)Nc1ccc(NC(C)CC)cc1 (stereo not given)	24.8 µM (active)	
NNc1nc(-c2ccc([N+](=O)[O-])cc2)cs1	inactive	
O=[N+]([O-])c1cc([N+](=O)[O-])c2ccc(S(=O)(=O)O)cc2c1O	inactive	
